Measurements as given in PubChem BioAssay (EPA / NIEHS).
Calls of active or inactive are those of the source. How the source made its calls: active means hit-call score of the fitted dose curve at least 0.9, where 1 is the maximum; inactive means score below 0.9.

Experiments:
[1] = ATG_CRE_CIS: Attagene CIS-FACTORIAL HepG2 Assay for human cAMP Responsive Element (CRE) binding protein 3 (AID 2282926); conditions: HepG2 CRE cis-reporter, Attagene multiplexed mRNA; actives raise or lower the signal
Summary of the method: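 Readout: fluorescently labelled reporter transcripts resolved by capillary electrophoresis after RT-PCR, taken 24 h post-dosing in transfected HepG2. Endogenous transcription factor activity drives each cis-element reporter; gain or loss of signal fitted relative to DMSO control.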

[2] = ATG_CMV_CIS: Attagene CIS-FACTORIAL HepG2 Assay for human CMV (Internal Marker) (AID 2282928); conditions: HepG2 CMV promoter reporter, transcription factor profiling; actives raise or lower the signal;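 further: endpoint acts as a background internal control marker rather than a target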
Summary of the method: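 24 h chemical treatment, HepG2 with transient multi-reporter transfection; RNA → oligo(dT) RT → PCR → 6-FAM extension → HpaI digest → CE fluorescence. Bidirectional fit, DMSO negative control.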

[3] = molecular target: Aryl hydrocarbon receptor (Homo sapiens) (UniProt P35869); test: ATG_Ahr_CIS: Attagene CIS-FACTORIAL HepG2 Assay for human Aryl Hydrocarbon Receptor (Ahr) (AID 2282930); conditions: HepG2 AhR cis-factorial reporter transcription; actives raise or lower the signal
Sequence of Aryl hydrocarbon receptor (Homo sapiens) (P35869 whole entry, looked up): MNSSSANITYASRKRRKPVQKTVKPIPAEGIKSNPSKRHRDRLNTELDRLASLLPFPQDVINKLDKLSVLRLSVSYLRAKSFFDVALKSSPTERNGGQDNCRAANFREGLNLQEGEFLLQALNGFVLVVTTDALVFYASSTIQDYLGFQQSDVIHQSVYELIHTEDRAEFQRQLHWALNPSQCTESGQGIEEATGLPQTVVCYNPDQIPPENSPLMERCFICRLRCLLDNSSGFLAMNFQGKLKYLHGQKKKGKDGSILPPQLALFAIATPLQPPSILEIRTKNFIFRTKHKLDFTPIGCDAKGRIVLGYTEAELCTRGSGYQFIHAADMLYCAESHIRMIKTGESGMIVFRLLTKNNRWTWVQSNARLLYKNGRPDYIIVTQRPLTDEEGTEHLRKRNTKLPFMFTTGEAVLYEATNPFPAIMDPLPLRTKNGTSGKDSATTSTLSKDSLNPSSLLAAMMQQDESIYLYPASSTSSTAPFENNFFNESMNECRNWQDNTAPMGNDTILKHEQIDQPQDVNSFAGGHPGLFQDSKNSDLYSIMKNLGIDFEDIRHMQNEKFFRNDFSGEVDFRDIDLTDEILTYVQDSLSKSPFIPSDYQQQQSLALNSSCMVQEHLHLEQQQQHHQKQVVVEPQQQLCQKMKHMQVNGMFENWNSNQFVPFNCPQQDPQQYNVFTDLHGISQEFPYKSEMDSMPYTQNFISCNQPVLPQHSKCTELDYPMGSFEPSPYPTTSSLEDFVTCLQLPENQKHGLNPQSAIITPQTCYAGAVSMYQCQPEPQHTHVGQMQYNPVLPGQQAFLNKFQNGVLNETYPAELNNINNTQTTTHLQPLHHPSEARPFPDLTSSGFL
Summary of the method: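 Read-out: reporter mRNA quantified by RT-PCR with fluorescent primer extension and capillary electrophoresis. Human HepG2 liver cells carried transfected cis-promoter reporter units and were exposed to chemical for 24 h; gain or loss fitted relative to DMSO.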

[4] = ATG_AP_2_CIS: Attagene CIS-FACTORIAL HepG2 Assay for human Activator Protein 2 (AP-2) (AID 2282932); conditions: HepG2 AP-2 cis-reporter, Attagene transcription factor profiling; actives raise or lower the signal
Summary of the method: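 Read-out: fluorescent reporter mRNA via RT-PCR and capillary electrophoresis, 24 h post-dose in transiently transfected HepG2. Endogenous factors drive cis-promoter reporters; gain or loss of signal fitted bidirectionally against DMSO.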

[5] = ATG_BRE_CIS: Attagene CIS-FACTORIAL HepG2 Assay for human Bone Morphogenetic Protein (BMP) Response Element (BRE) (AID 2282933); conditions: HepG2 BMP response element reporter, Attagene transcription factor profiling; actives raise or lower the signal
Summary of the method: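 HepG2 cells transiently transfected with multiplexed cis-element reporter units were dosed with chemical for 24 h. Reporter mRNA was measured by RT-PCR with fluorescent labelling, HpaI digestion and capillary electrophoresis; bidirectional fitting relative to DMSO.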

[6] = molecular target: Retinoic acid receptor alpha (Homo sapiens) (UniProt P10276); test: ATG_DR5_RAR_CIS: Attagene CIS-FACTORIAL HepG2 Assay for human Retinoic Acid Receptor Alpha (RARE), DR5 submotif (AID 2282934); conditions: HepG2 Attagene cis-factorial RARE DR5 reporter, mRNA; actives raise or lower the signal;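 on AC50: reporter responds to endogenous RAR alpha beta and gamma in HepG2 not RARA alone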
Sequence of Retinoic acid receptor alpha (Homo sapiens) (P10276 whole entry, looked up): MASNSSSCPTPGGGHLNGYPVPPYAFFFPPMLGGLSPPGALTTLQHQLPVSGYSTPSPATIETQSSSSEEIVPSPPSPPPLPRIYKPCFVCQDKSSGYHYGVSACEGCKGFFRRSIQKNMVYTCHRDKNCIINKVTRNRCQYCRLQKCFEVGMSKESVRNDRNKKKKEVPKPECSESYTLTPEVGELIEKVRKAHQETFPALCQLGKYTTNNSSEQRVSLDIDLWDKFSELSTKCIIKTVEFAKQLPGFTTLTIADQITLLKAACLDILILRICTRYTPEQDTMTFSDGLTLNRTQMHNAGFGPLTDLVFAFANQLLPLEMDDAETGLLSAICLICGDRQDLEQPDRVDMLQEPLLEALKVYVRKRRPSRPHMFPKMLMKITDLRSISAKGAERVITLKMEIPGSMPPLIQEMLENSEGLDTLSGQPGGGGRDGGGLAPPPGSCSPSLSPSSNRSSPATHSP
Summary of the method: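 Read-out: DR5-driven reporter transcript measured by RT-PCR, 6-FAM primer extension, HpaI digest and capillary electrophoresis. Human HepG2 liver cells carry transiently transfected cis-element reporter constructs; dosing lasts 24 h. Gain or loss of signal fitted against DMSO baseline.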

[7] = molecular target: Transcription factor E2F1 (Homo sapiens) (UniProt Q01094); test: ATG_E2F_CIS: Attagene CIS-FACTORIAL HepG2 Assay for human E2F Transcription Factor 1 (AID 2282935); conditions: HepG2 Attagene cis-reporter, E2F reporter RNA transcripts; actives raise or lower the signal
Sequence of Transcription factor E2F1 (Homo sapiens) (Q01094 whole entry, looked up): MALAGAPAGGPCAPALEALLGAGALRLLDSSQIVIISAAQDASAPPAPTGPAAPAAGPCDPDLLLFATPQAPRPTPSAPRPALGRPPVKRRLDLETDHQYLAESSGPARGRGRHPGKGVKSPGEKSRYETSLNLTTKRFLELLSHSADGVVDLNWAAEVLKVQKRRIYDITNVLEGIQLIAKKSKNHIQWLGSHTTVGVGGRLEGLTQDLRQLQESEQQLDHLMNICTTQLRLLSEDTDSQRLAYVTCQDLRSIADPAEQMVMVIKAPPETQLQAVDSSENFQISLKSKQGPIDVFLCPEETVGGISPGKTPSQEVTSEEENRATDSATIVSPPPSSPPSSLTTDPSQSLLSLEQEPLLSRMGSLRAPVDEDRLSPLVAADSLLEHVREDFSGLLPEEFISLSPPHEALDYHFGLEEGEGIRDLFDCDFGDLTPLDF
Summary of the method: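 Transient MRTU transfection of HepG2; 24 h compound exposure; RNA → oligo(dT) RT → PCR → FAM label → HpaI cut → CE fluorescence. Gain/loss of signal fit against DMSO.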

[8] = ATG_E_Box_CIS: Attagene CIS-FACTORIAL HepG2 Assay for human Enhancer Box (E-box) (AID 2282936); conditions: HepG2 E-box cis-reporter transcription, actives raise or lower the signal
Summary of the method: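 Transiently transfected HepG2, endogenous TF-driven reporters, 24 h dosing. Readout: RT-PCR plus capillary electrophoresis of fluorescent reporter fragments. Gain or loss of signal fitted bidirectionally against DMSO baseline.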

[9] = ATG_M_61_CIS: Attagene CIS-FACTORIAL HepG2 Assay for M61 Transcription Factor (Internal Marker) (AID 2282937); conditions: HepG2 Attagene CIS-FACTORIAL M61 internal marker reporter; actives raise or lower the signal
Summary of the method: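 Fluorescence from labelled cDNA fragments, separated by capillary electrophoresis, quantifies reporter induction. HepG2 cells bearing transiently transfected cis-promoter MRTUs were incubated with test chemical for 24 h; DMSO defined baseline for gain/loss fitting.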

[10] = ATG_EGR_CIS: Attagene CIS-FACTORIAL HepG2 Assay for human Early Growth Response 1 (EGR1) (AID 2282938); conditions: HepG2 Attagene CIS-FACTORIAL EGR reporter mRNA; actives raise or lower the signal
Summary of the method: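 Cell-based multiplex transcription assay: HepG2 carrying transfected cis-element reporter units, 24 h chemical treatment. Fluorescence from capillary electrophoresis of RT-PCR products gives mRNA levels; fitting is bidirectional relative to DMSO.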

[11] = ATG_M_19_CIS: Attagene CIS-FACTORIAL HepG2 Assay for M19 Transcription Factor (Internal Marker) (AID 2282939); conditions: HepG2 Attagene CIS-FACTORIAL M19 internal marker reporter; actives raise or lower the signal
Summary of the method: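 HepG2 cells transiently transfected with cis-regulated multiple reporter transcription units were dosed for 24 h; reporter mRNA was quantified by RT-PCR, 6-FAM primer-extension labelling, HpaI digestion and capillary electrophoresis, with bidirectional fitting against DMSO baseline.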

[12] = ATG_ERE_CIS: Attagene CIS-FACTORIAL HepG2 Assay for Estrogen Response Element (ERE) (AID 2282940); conditions: HepG2 ERE cis-reporter, Attagene RNA transcript; actives raise or lower the signal
Summary of the method: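 HepG2 cells transiently transfected with cis-promoter-driven multiplexed reporter transcription units report endogenous TF activity. After 24 h compound exposure, reporter mRNA is quantified by RT-PCR with capillary electrophoresis fluorescence; bidirectional fitting versus DMSO baseline.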

[13] = ATG_Ets_CIS: Attagene CIS-FACTORIAL HepG2 Assay for human Erythroblast Transformation Specific (ETS) (AID 2282941); conditions: HepG2 ETS cis-reporter transcription, actives raise or lower the signal
Summary of the method: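 Cis-regulated reporter mRNA induction in HepG2 (transient transfection), 24 h exposure, RT-PCR plus capillary electrophoresis detection; DMSO serves as negative control and baseline.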

[14] = molecular target: Hepatocyte nuclear factor 3-beta (Homo sapiens) (UniProt Q9Y261); test: ATG_FoxA2_CIS: Attagene CIS-FACTORIAL HepG2 Assay for human Forkhead box A2 (FOXA2) (AID 2282942); conditions: HepG2 cis-reporter transcription factor activity, 24 h; actives raise or lower the signal
Sequence of Hepatocyte nuclear factor 3-beta (Homo sapiens) (Q9Y261 whole entry, looked up): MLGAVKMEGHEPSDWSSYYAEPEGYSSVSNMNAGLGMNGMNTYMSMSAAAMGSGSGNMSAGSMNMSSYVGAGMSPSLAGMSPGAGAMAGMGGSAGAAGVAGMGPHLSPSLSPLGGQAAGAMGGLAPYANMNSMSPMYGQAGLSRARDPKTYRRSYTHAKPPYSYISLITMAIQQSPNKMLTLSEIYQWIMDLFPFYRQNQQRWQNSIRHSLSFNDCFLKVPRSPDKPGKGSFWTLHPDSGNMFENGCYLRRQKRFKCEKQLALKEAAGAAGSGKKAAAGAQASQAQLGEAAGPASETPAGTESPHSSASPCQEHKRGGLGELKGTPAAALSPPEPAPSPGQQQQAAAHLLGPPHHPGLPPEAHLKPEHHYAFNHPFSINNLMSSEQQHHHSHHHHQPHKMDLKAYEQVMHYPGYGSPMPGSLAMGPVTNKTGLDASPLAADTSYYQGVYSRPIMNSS
Summary of the method: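 In transiently transfected human HepG2 cells, promoter-driven reporter mRNA levels after 24 h chemical exposure are determined via RT-PCR with capillary electrophoresis. DMSO serves as baseline for bidirectional fitting.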

[15] = ATG_FoxO_CIS: Attagene CIS-FACTORIAL HepG2 Assay for human Forkhead box O (FoxO) (AID 2282943); conditions: HepG2 Attagene cis-reporter, FoxO element, mRNA; actives raise or lower the signal
Summary of the method: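 Read-out: fluorescence of 6-FAM-labelled reporter cDNA fragments resolved by capillary electrophoresis. Transiently transfected HepG2 cells were dosed for 24 h; activity fitted in both directions relative to DMSO controls.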

[16] = ATG_GLI_CIS: Attagene CIS-FACTORIAL HepG2 Assay for human Zinc Finger Protein GLI1 (AID 2282945); conditions: HepG2, Attagene cis-factorial reporter mRNA, GLI element; actives raise or lower the signal
Summary of the method: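 Transiently transfected HepG2 cells report endogenous transcription factor activity via cis-element-driven reporter units. After 24 h compound exposure, reporter mRNA was measured by RT-PCR with capillary electrophoresis; bidirectional fitting against DMSO baseline.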

[17] = ATG_DR4_LXR_CIS: Attagene CIS-FACTORIAL HepG2 Assay for human Liver X Receptor (LXR), DR4 submotif (AID 2282929); conditions: HepG2 Attagene DR4 cis-reporter, mRNA transcription; actives raise or lower the signal
Summary of the method: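 Measures endogenous transcription factor activity via a DR4-driven reporter transcript in human HepG2 cells. Compounds incubated 24 h; mRNA quantified by RT-PCR and capillary electrophoresis, analysed as gain or loss of signal versus DMSO.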

[18] = ATG_AP_1_CIS: Attagene CIS-FACTORIAL HepG2 Assay for human Activator Protein 1 (AP-1) (AID 2282931); conditions: HepG2 Attagene cis-factorial AP-1 reporter mRNA; actives raise or lower the signal
Summary of the method: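 Bidirectional concentration-response fitting against DMSO controls. Underlying signal: reporter mRNA from cis-promoter constructs in transiently transfected HepG2, measured after 24 h by RT-PCR and capillary electrophoresis.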

[19] = ATG_GATA_CIS: Attagene CIS-FACTORIAL HepG2 Assay for human GATA Binding Protein (AID 2282944); conditions: HepG2 GATA cis-element reporter, Attagene multiplex mRNA; actives raise or lower the signal
Summary of the method: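 HepG2 cells transiently transfected with multiplexed cis-element reporter units reflecting endogenous transcription factor activity; reporter mRNA measured after 24 h dosing by RT-PCR, 6-FAM labeling, HpaI digestion and capillary electrophoresis. Bidirectional fitting versus DMSO baseline.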

Measured: AC50

O=c1cc[nH]c(=S)[nH]1
not listed: [17] | [18] | [19]
inactive: all other assays above

CC(C)c1ccc2c(C(C)C)cc(C(C)C)c(S(=O)(=O)O)c2c1
active: [12] 49.7 µM
not listed: [16]
inactive: all other assays above

CCCC(=O)OCc1ccccc1
not listed: [2] | [9] | [10] | [17]
inactive: all other assays above

N#CCc1ccc(Cl)cc1Cl
active: [3] 18.6 µM
not listed: [2] | [13] | [14] | [17] | [18]
inactive: all other assays above

CC(C)(c1cc(Br)c(OCCO)c(Br)c1)c1cc(Br)c(OCCO)c(Br)c1
inactive: [3] | [5] | [8] | [9] | [12] | [15] | [19] | [16]
active: [1] 38.7 µM | [2] 36.7 µM | [17] 15.6 µM | [18] 36.6 µM | [4] 10.5 µM | [6] 0.22 µM | [7] 36 µM | [10] 10.5 µM | [11] 44.5 µM | [13] 43.7 µM | [14] 44.2 µM

CC(=O)CC(N)=O
not listed: [3]
inactive: all other assays above

Nc1ccc(Cl)cc1Cl
not listed: [18]
inactive: all other assays above

COC(=O)c1ccc2cc(C(=O)OC)ccc2c1
inactive: all assays above

O=C(O)C(c1ccc(Cl)cc1)c1ccc(Cl)cc1
active: [12] 2.68 µM
not listed: [2] | [18]
inactive: all other assays above

c1ccc2c(c1)ccc1cc3c(ccc4ccccc43)cc12
active: [3] 0.0244 µM | [12] 0.18 µM | [14] 0.0767 µM
not listed: [8] | [10]
inactive: all other assays above

Oc1ccc(Cl)cc1Cc1cc(Cl)ccc1O
active: [1] 3.51 µM | [17] 7.95 µM | [18] 17.6 µM | [4] 15.4 µM | [5] 3.46 µM | [6] 3.08 µM | [10] 8.39 µM | [12] 3.04 µM | [13] 6.68 µM
not listed: [14]
inactive: all other assays above

S=C(NC1CCCCC1)NC1CCCCC1
not listed: [8] | [17] | [18]
inactive: all other assays above

C=C(C)c1cccc(C(C)(C)N=C=O)c1
active: [3] 100 µM
inactive: all other assays above

Cc1cc(O)c(Cl)c(C)c1Cl
active: [2] 23.9 µM | [12] 28.3 µM
not listed: [14]
inactive: all other assays above

NNC(=O)c1cccc(C(=O)NN)c1
not listed: [16]
inactive: all other assays above

C=CC(=O)NC(C)(C)CS(=O)(=O)O
active: [5] 15.8 µM
not listed: [8] | [10] | [13]
inactive: all other assays above

N=c1ccn2c(n1)O[C@H]1[C@H](O)[C@@H](CO)O[C@H]12
not listed: [9] | [18] | [19]
inactive: all other assays above

O=C(O)CCCCCCCCCC(=O)O
active: [12] 22 µM
not listed: [3] | [13]
inactive: all other assays above

O=C(O)CCCC[C@@H]1SC[C@@H]2NC(=O)N[C@@H]21
not listed: [2] | [8]
inactive: all other assays above

NC(CO)(CO)CO
not listed: [14]
inactive: all other assays above
